Laboratory results as given in PubChem BioAssay (NCATS).
“And” between values parts separate entries of the source, which are not always exact repeats. Equal entries are not always repeated. Results filed as inconclusive are left out. Unmarked numbers belong to inactive results. The source made the active and inactive calls. Calls come from the whole dose curve; as a rule, active = well fitted activation curve with a large enough effect; inconclusive = small, poorly fitted or top-dose-only effect; inactive = no such curve, though single readings can be large or run the other way.
Potency is the fitted concentration of half-maximal effect.

These molecules were tested against Cellular tumor antigen p53 (Homo sapiens) (UniProt P04637) (assay: Primary qHTS for small molecule compounds that upregulate eGFP-tagged delta133p53alpha (in N-terminal) cells. (AID 2060322; note: nearly all actives have a fitted effect of over 75% in size;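 for activation: series mostly up to about 56 µM; 0% = DMSO vehicle and 100% = reference activator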)). Details: NCI-H358 eGFP-delta133p53alpha fluorescence, 24 h; activation: hits give high values.
Sequence of Cellular tumor antigen p53 (Homo sapiens) (P04637 whole entry, looked up): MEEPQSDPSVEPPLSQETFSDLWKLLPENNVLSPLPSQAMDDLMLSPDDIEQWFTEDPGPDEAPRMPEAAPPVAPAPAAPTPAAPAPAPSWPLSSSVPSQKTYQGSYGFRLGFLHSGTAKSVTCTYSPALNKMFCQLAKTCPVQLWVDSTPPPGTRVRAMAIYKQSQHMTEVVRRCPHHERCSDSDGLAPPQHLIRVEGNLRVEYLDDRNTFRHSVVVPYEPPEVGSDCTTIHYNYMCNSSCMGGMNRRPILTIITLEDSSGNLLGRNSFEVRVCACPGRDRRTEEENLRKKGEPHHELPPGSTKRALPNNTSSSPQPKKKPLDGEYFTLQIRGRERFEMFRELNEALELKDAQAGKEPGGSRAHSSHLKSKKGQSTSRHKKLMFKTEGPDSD
Method in brief: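 NCI-H358 cells pre-induced 24 h with 10 ng/ml doxycycline to express N-terminal eGFP-delta133p53alpha, then dosed 24 h at 37C without doxycycline; fixed, Hoechst-stained, GFP intensity by laser scanning cytometry, normalized to DMSO (0%) and 57.5 uM 5-azacytidine (100%).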
`O=C1NC(=O)c2c1c(-c1ccccc1)cc1[nH]c3ccc(O)cc3c21` was tested, and the activation was -2.02%. In the case of `C[C@]12CC[C@@H]3c4ccc(O)cc4C[C@@H](CCCCCCCCCS(=O)CCCC(F)(F)C(F)(F)F)[C@H]3[C@@H]1CC[C@@H]2O` (some centres undefined), the activation is reported as 5.86% and -66.3%. Molecule `NC/C=C\C(=O)O` has an activation of 28.9%. `CC[C@@H]1Cc2cc(O)ccc2C2=C1c1ccc(O)cc1C[C@H]2CC` gave an activation of -56%. `CCN(CC)c1ncnc2c1ncn2[C@@H]1O[C@H](COP(=O)(O)OP(=O)(O)C(Br)(Br)P(=O)(O)O)[C@@H](O)[C@H]1O` was tested, and the activation was -18.4%. For `CC(C)Cn1c(=O)n(C)c(=O)c2[nH]cnc21`, the activation was -30.3%. In the case of `NC1(C(=O)O)CCCCC1`, the activation is reported as 13.9%. For `CC12C(=O)OC(=O)C1(C)C1CCC2O1` (centres undefined), the Potency was 1.69 µM (active). With `NC(=O)C(=O)O` the activation was -8.72%. For `O=c1cc(-c2ccc(O)cc2)oc2cc(O)cc(O)c12`, the activation was -19.8% and -40.1%. For `CN(C)CCCN1c2ccccc2Sc2ccc(C(F)(F)F)cc21`, the activation was 25.1% and 58.3%. For `CC[C@H]1OC(=O)[C@H](C)[C@@H](O[C@H]2C[C@@](C)(OC)[C@@H](O)[C@H](C)O2)[C@H](C)[C@@H](O[C@@H]2O[C@H](C)C[C@H](NC)[C@H]2O)[C@](C)(O)C[C@@H](C)CN(C)[C@H](C)[C@@H](O)[C@]1(C)O`, the activation was -4.2%. In the case of `O=C1NCN(c2ccccc2)C12CCN(CCCC(c1ccc(F)cc1)c1ccc(F)cc1)CC2`, the activation is reported as -12.6% and -53.2%. `c1ccc2c(c1)CCC[C@H]2Nc1nc2ccccc2[nH]1` gave an activation of 27.9%. `Cn1cc(C(=O)OCC2CCN(CCNS(C)(=O)=O)CC2)c2ccccc21` showed an activation of -16.5%. For `Fc1ccc([C@@H]2CCNC[C@H]2COc2ccc3c(c2)OCO3)cc1`, the activation was 28.5% and -0.566% and 41.3%. In the case of `Cc1c(O)cccc1C(=O)N[C@@H](CSc1ccccc1)[C@H](O)CN1C[C@H]2CCCC[C@H]2C[C@H]1C(=O)NC(C)(C)C`, the activation is reported as -0.838%. For `CCOC(=O)C1=C(C)NC(C)=C(C(=O)OCC)C1c1c(F)c(F)c(F)c(F)c1F`, the activation was 26.5%. `CC(C)(C)c1ccc(C(O)CCCN2CCC(C(O)(c3ccccc3)c3ccccc3)CC2)cc1` (centres undefined) was tested, and the activation was 5.86% and -0.341%. With `CC1(C)C(=O)N(CCN2CCC(C(=O)c3ccc(F)cc3)CC2)c2ccccc21` the activation was -67.7% and -2.62%. For `CN(C(=O)CCCOc1ccc2[nH]c(=O)ccc2c1)C1CCCCC1`, the activation was -9.21% and -37.7%. Work on `Brc1c(Br)c(Br)c2[nH]cnc2c1Br` yielded an activation of -55.8%. `O=C(O)CCCC[C@@H]1CCSS1` gave an activation of -13.5%. Work on `CN(C)CCCN1c2ccccc2Sc2ccc(Cl)cc21` yielded an activation of -15.3%. In the case of `C=CCNc1ncnc2ccc(Br)cc12`, the activation is reported as -43.6%. Work on `C=C1C(=O)O[C@@H]2[C@H]3O[C@]3(C)CCC=C(C)CC[C@@H]12` yielded an activation of -45%. `CC1=C(/C=C/C(C)=C/C=C/C(C)=C/C(=O)Nc2ccc(O)cc2)C(C)(C)CCC1` was tested, and the activation was -39.3%. Molecule `CC(=O)NNC(=O)N1Cc2ccccc2Oc2ccc(Cl)cc21` has an activation of -0.739%. Molecule `CC(C)Cc1ccc([C@H](C)C(=O)O)cc1` has an activation of -12.1%. Molecule `C/C(=C\c1ccc(C(=O)O)cc1)c1ccc2c(c1)C(C)(C)CCC2(C)C` has an activation of -14.6%. With `COc1ccccc1OCCNCC(O)COc1cccc2[nH]c3ccccc3c12` (centres undefined) the activation was 23.9% and -57.4%. For `COc1cc2nc(N3CCN(C(=O)c4ccco4)CC3)nc(N)c2cc1OC`, the activation was 2.51% and 14.7% and 81.5%. `Nc1cc(Cl)c(NC2=NCCN2)c(Cl)c1` was tested, and the activation was -1.06%. `N=S(=O)(O)Cc1noc2ccccc12` showed an activation of -35.5%. `CNCCC=C1c2ccccc2CCc2ccccc21` was tested, and the activation was 33%. `CC(C)NC[C@H](O)COc1ccc(CC(N)=O)cc1` gave an activation of -18.8%. With `CC(C)(C)c1ccc(C(=O)CCCN2CCC(OC(c3ccccc3)c3ccccc3)CC2)cc1` the activation was -44.6%. In the case of `CC(=O)/C(C)=N/O`, the activation is reported as -2.27%. `COC(=O)[C@H](NC(=O)c1cc(-c2ccccc2)nc2ccccc12)c1ccccc1` showed an activation of 6.75%.
